Measurements as given in PubChem BioAssay AID1863 (Southern Research Specialized Biocontainment Screening …, 2009).
The campaign covered roughly 300,000 compounds. About 480 (0.16%) were called active. The list is a sample of the results. Measured potencies and affinities stand elsewhere. Values without a mark were called inactive.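 How the source made its calls: active means inhibition over 29.93%, a cutoff 3 SD above the screen mean, later confirmed by dose response; inconclusive means inhibition over 29.93% but no dose response follow-up; inactive means inhibition at most 29.93% or unconfirmed.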

assay: inhibitors of PhoP regulon expression, primary screen, Salmonella Typhimurium, GFP reporter (AID 1863);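 further: 0% = low Mg2+ inducing control and 100% = high Mg2+ repressing control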; details: S. Typhimurium PhoP-regulated promoter GFP reporter, 4 h; at 50 µM; hits give high values

Row | Compound | inhibition
1 | O=C(N/N=C/c1ccccc1[N+](=O)[O-])c1cccs1 | -1.95%
2 | O=C(N/N=C/c1ccc(Br)s1)c1cccs1 | 0.89%
3 | O=C(N/N=C\c1ccc(Cl)s1)c1cccs1 | -9.8%
4 | O=C(N/N=C\c1cc2c(cc1[N+](=O)[O-])OCO2)c1cccs1 | -4.81%
5 | COc1ccccc1NC(=O)Nc1ccc(Cl)c(S(=O)(=O)Nc2ccccc2OC)c1 | -18.5%
6 | CCOc1ccc(CN(CC)C(=O)c2ccc3c(c2)[nH]c(=O)c(=O)n3CC)cc1OC | 2.8%
7 | COc1ccccc1CCNC(=O)C1(C)CC1(Cl)Cl (stereo not given) | -0.33%
8 | O=C(CN1CCN(Cc2ccccc2)CC1)NCc1ccc(Cl)cc1 | 3.85%
9 | CCOC(=O)C1CCCN(C(=O)c2ccccc2NC(C)=O)C1 (stereo not given) | 8.46%
10 | OCCn1c(CSc2nnc(-c3ccco3)n2-c2ccccc2)nc2ccc(Cl)cc21 | 8.64%
11 | COc1cccc(-c2nc(=S)c3c(n2CCCO)CCCC3)c1 | 6.79%
12 | CSc1cccc(NC(=S)N(CCCN2CCCC2)Cc2cccs2)c1 | 2.61%
13 | CN1\C(=C/C=C/C=C/C=[N+](C)C)C(C)(C)c2ccccc21 | -18.9%
14 | CN1/C(=C\C=O)C(C)(C)c2ccccc21 | 4.13%
15 | O=C(c1ccccc1)c1ccccn1 | 3.01%
16 | Cc1ccccc1-c1nnc(SCCOc2ccc3c(C)cc(=O)oc3c2)o1 | 0.64%
17 | Cc1ccc(S(=O)(=O)CC(=O)c2ccc([N+](=O)[O-])cc2)cc1 | -7.13%
18 | CCn1cc(C(=O)NN)c(=O)c2cc(F)c(N3CCOCC3)cc21 | -6.58%
19 | CCn1cc(C(=O)NCc2ccccn2)c(=O)c2cc(F)c(N3CCN(C)CC3)cc21 | 17.4%
20 | CCCCCOC(=O)NCC(O)c1ccccc1 (stereo not given) | 10.7%
21 | N#CC1=C(N)N(c2ccccc2)C(c2cccc([N+](=O)[O-])c2)C1(C#N)C#N (stereo not given) | -7.85%
22 | O=C(Cc1ccccc1)c1c[nH]c(C(=O)NCCCN2CCOCC2)c1 | -3.4%
23 | O=C(Nc1ccccc1N1CCOCC1)C1CCN(S(=O)(=O)c2ccc(F)cc2)CC1 | -4.59%
24 | O=C(Nc1ccc(CN2CCOCC2)cc1)c1cccc(-c2cc3ccccc3oc2=O)c1 | -5.22%
25 | Cc1cc([N+](=O)[O-])ccc1-c1ccc(C2Nc3ccccc3C(=O)N2O)o1 (stereo not given) | -3.84%
26 | O=C1c2ccccc2NC(c2ccc(-c3cccc([N+](=O)[O-])c3)o2)N1O (stereo not given) | 43%
27 | O=C1c2ccccc2NC(c2ccc(Cl)cc2Cl)N1O (stereo not given) | 0.793%
28 | O=C1c2ccccc2NC(c2ccco2)N1O (stereo not given) | 7.8%

Row | Compound | inhibition
29 | O=C(N/N=C/c1ccccc1[N+](=O)[O-])c1ccc2c(c1)OCCO2 | -4.47%
30 | CCOC(=O)c1sc(=S)n(-c2ccc(C)cc2)c1SC | -0.48%
31 | Nc1nc(N2CCCCC2)nc2ccccc12 | 0.383%
32 | Nc1nc(N2CCOCC2)nc2ccccc12 | 19.6%
33 | O=C(N/N=C\c1cccc(Cl)c1)c1ccc(Cn2cc(Br)c([N+](=O)[O-])n2)o1 | -28.5%
34 | O=C(O)/C=C/c1ccccc1Oc1ccc(Cl)cc1Cl | 1.78%
35 | Nc1cc(C(=O)O)c(Oc2ccc(Cl)cc2Cl)cc1C(=O)O | 9.23%
36 | COc1ccc(N2CCN(C(=O)COc3cccc4ccccc34)CC2)cc1 | 4.64%
37 | Cc1ccc(NCC(=O)N/N=C/c2ccc(C(=O)O)cc2)cc1 | 7.26%
38 | CC(=O)N1CCOc2ccc(S(=O)(=O)N3CCC(C(=O)Nc4ccc(C)cc4)CC3)cc21 | 0.99%
39 | COc1ccc(NCc2nn(CC(=O)c3ccc(Br)cc3)c3[n+]2CCCCC3)cc1 | -2.79%
40 | O=C(Cn1nc(CNc2ccc(Cl)cc2)[n+]2c1CCCCC2)c1ccccc1 | 8.62%
41 | O=C(Cn1nc(CNc2ccc(Br)cc2)[n+]2c1CCCCC2)c1ccc([N+](=O)[O-])cc1 | 5.85%
42 | O=C(Cn1nc(CNc2ccc(Cl)cc2)[n+]2c1CCCCC2)c1ccc(Cl)cc1 | 7.8%
43 | O=C1Nc2ccccc2OCc2c1cccc2[N+](=O)[O-] | -2.35%
44 | O=C(O)C1CCC1C(=O)Nc1nc(-c2ccc(Cl)s2)cs1 (stereo not given) | -4.65%
45 | CCC(=O)c1ccccc1OCCCCn1cncn1 | 4.32%
46 | CN1CCN(C(=O)CSc2nnc(COc3ccc(Cl)cc3)o2)CC1 | 5.2%
47 | CC(=O)Nc1cccc(NC(=O)CCNC(=O)c2ccccc2)c1 | 5.9%
48 | Cc1nnc(SCc2ccc(CC(=O)O)cc2)o1 | -9.32%
49 | COc1ccc(C(=O)NCC(c2cccs2)N2CCc3ccccc32)cc1OC (stereo not given) | -7.86%
50 | COC(=O)C1=C(C)NC2=C(C(=O)CC(C)(C)C2)C1c1cnn(C)c1C (stereo not given) | -3.34%
51 | C/C(=N\Nc1nc2ccccc2[nH]1)c1ccc(Cl)s1 | 31.6%
52 | C/C(=N\Nc1nc2ccccc2[nH]1)c1ccc(C)o1 | 9.28%
53 | CN(C)S(=O)(=O)c1ccc(C(=O)NCc2ccccc2)cc1 | 5.29%
54 | CC(C)CNC(=O)COC(=O)c1cccc(S(=O)(=O)NCC(F)(F)F)c1 | 0.22%
55 | Cn1c(=O)c(C(=O)NNC(=O)c2ccccc2Cl)c(O)c2ccccc21 | 3.12%
